Test [1] is described as follows: inhibitors of TNFa-induced NFkB p65 translocation, primary screen, imaging, HUVEC, MLSMR starter and 10KST1 sets (AID 438;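 active = inhibition above 20% together with a positive visual image hit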;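 also: compound added about 3h40 before a 20 min TNFalpha stimulation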;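 as to inhibition: signal is the nuclear over cytoplasmic p65 intensity ratio per well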). Conditions: HUVEC TNFa-induced p65 nuclear translocation; cell count: measured here: nuclei count (cytotoxicity indicator), at 2.08 µM; inhibition: at 2 µM, stronger effect = higher value, 0% TNFa-plus-vehicle, 100% no-TNFa wells.
Test [2] is described as follows: inhibitors of mutant huntingtin aggregation, primary screen, imaging, exon1htt(103Q)mCFP cells, high-content imaging (AID 483;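 active = visual image review flags a hit and inhibition of aggregation exceeds 20%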;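 also: compound exposure lasted 3 days before fixation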;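 as to nuclei count: percent of the per-plate median nuclei count of sample wells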). The settings on record: exon1htt(103Q)mCFP cell line, aggregate imaging, at 2 µM; inhibition of aggregation: stronger effect = higher value; nuclei count: measured here: cell count, toxicity.
The nature of test [3]: inhibitors of E-selectin induction by TNFa, primary screen, imaging, HUVEC, immunofluorescence, MLSMR starter and 10KST1 sets (AID 487;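 active = visually confirmed hit in the image check and inhibition above 20%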;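 as to inhibition: signal is fraction of cell area covered by stained E-selectin grains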;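 as to nuclei count: 100% = median nuclei count of all wells on the same plate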). Conditions: HUVEC TNFalpha-induced E-selectin immunofluorescence imaging, at 2 µM; inhibition: stronger effect = higher value; nuclei count: measured here: cell number, toxicity.
Test [4] addresses Voltage-gated potassium channel subunit beta-2 (Rattus norvegicus) (UniProt P62483). Kind of test: KvBeta enzyme negative modulators, primary screen, biochemical, NADPH fluorescence (AID 622).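 Also: slope of raw intensity against log time taken from 70 to 1610 s.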 The settings on record: recombinant KvBeta, 4-cyanobenzaldehyde reduction, at 10 µM, stronger effect = higher value.
Test [5] shares this target. Put plainly: KvBeta positive modulators, primary screen, biochemical, NADPH fluorescence (AID 623;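 active = NADPH fluorescence slope more negative than the mean of all samples by about 3 SD, 99.7% confidence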;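 also: fluorescence intensity change per second fitted from 20 to 320 s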). The settings on record: Recombinant KvBeta, NADPH fluorescence decrease slope, 10 min; at 10 µM; stronger effect = lower value.
Test [6] addresses Alpha-2C adrenergic receptor (Homo sapiens) (UniProt P18825). Kind of test: modulators of alpha2C/GIRK thallium flux, primary screen, cell-based, HEK293 alpha2C/GIRK1/2 (AID 624;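 active = fluorescence slope after compound addition differing from the mean of all screened samples at 99.7% confidence, in either direction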;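 also: slope of fluorescence ratio to pre-addition baseline per second over 15 to 24 s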). Conditions: thallium flux BTC fluorescence, at 10 µM, actives lie on both sides.
A short description of test [7]: inhibitors of Sendai virus-induced IRF3 signaling, primary screen, TLR/RLR signaling modifier project, cell-based, Sendai virus stimulus, luciferase, 10K MLSCN set (AID 602276;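 active = inhibition at or above 50% at 10 µM; inactive = inhibition below 50%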;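 also: firefly luciferase from ISG56 promoter only with Renilla not read in this screen; 0% = Sendai virus plus DMSO and 100% = medium plus DMSO without virus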). Conditions: HEK293 RL24 IRF3 luciferase reporter, at 10 µM, stronger effect = higher value. On the technique in general: Reporter assays use an easily measured gene product as a stand-in for the process of interest.

Test [8] can be described thus: inhibitors of poly I:C-induced TLR3 signaling, primary screen, cell-based, poly I:C stimulus, luciferase, 10K MLSCN set (AID 602277;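 active = inhibition of the reporter signal at or above 50%; inactive = inhibition below 50%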). Conditions: HEK293-TLR3 RL24 IRF3 luciferase reporter, at 10 µM, stronger effect = higher value.

Results on 14 molecules are retold here after PubChem BioAssay.

SMILES strings stand for the structures. The source made the active and inactive calls.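 The calls were made as follows, unless noted: active = fluorescence slope higher than the sample average by over 3 SD (cut at about -0.22 in these data, passing the limit was not always enough); inactive = the rest.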

The term inhibition denotes the drop in the measured response relative to a control, in per cent.

Voltage-gated potassium channel subunit beta-2 (Rattus norvegicus), sequence (P62483 whole entry, looked up): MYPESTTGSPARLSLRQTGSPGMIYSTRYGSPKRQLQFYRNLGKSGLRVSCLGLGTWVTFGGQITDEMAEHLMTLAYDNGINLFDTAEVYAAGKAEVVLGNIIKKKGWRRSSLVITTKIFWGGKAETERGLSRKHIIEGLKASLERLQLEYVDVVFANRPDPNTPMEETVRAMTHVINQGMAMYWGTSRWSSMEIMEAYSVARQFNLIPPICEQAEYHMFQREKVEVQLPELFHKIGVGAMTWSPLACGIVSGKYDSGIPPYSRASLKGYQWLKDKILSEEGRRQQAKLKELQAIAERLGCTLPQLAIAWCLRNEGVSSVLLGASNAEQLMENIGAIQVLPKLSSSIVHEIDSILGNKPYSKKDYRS
Alpha-2C adrenergic receptor (Homo sapiens), sequence (P18825 whole entry, looked up): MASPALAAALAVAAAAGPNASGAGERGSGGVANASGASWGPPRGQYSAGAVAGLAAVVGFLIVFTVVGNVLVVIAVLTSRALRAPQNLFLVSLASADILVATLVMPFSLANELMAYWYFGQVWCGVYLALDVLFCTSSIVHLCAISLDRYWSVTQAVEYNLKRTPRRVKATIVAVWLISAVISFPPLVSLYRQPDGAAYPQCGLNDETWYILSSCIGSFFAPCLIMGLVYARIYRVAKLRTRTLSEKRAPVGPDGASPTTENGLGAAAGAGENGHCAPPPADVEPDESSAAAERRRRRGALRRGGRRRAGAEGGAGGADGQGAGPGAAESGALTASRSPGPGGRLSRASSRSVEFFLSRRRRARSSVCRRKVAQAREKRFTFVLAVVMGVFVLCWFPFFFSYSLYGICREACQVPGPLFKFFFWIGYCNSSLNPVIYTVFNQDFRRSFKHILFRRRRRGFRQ

Regarding `COc1ccc(NC(=O)CCc2nc(-c3ccccc3F)no2)cc1`, in test [1], the cell count came to 729. Further, the inhibition in test [1] is -1.7% (inactive); in test [3] it was -8.4% (inactive); in test [7], 4.66% (inactive); in test [8] it was 10.4% (inactive). For the same molecule, in test [2], the inhibition of aggregation is 30% (active). The nuclei count was 94.6% in test [2] and 115% in test [3]. Also, the fluorescence slope in test [4] was -0.47 (inactive). Moreover, the NADPH fluorescence slope in test [5] is -2.2e-05 (inactive). Moreover, the slope in test [6] is 0.00593 (inactive).

Take `CCC(c1nnnn1Cc1ccco1)N(CCc1ccccc1)Cc1cc2cccc(C)c2[nH]c1=O` (centres undefined): in test [1], the cell count worked out at 788. The inhibition was -8.4% (inactive) in test [1], -19.1% (inactive) in test [3], 25.2% (inactive) in test [7] and 31.5% (inactive) in test [8]. Further, the inhibition of aggregation in test [2] is -2.2% (inactive). For the same molecule, the nuclei count in test [2] was 86.2%; in test [3] it was 110%. For the same molecule, in test [4], the fluorescence slope is -0.396 (inactive). In addition, the NADPH fluorescence slope in test [5] was -1.9e-05 (inactive). In addition, in test [6], the slope is 0.00487 (inactive).

On to `CCOC(=O)CNC(=O)CSc1nnnn1-c1cc(C)ccc1C`, for which the cell count in test [1] turned out to be 355. The inhibition in test [1] is -3.6% (inactive); in test [3], 51.5% (inactive); in test [7], 4.69% (inactive); in test [8], 10.9% (inactive). In addition, in test [2], the inhibition of aggregation is 14.6% (inactive). Besides, the nuclei count in test [2] turned out to be 89.4%; in test [3], 82%. Moreover, in test [4], the fluorescence slope was -0.533 (inactive). The NADPH fluorescence slope in test [5] is 3e-05 (inactive). The slope in test [6] was 0.00704 (inactive).

For `Cc1nn(S(=O)(=O)N2CCCCC2)c(C)c1Br`, the cell count in test [1] came out at 335. In addition, the inhibition in test [1] is 4% (inactive); in test [3] it was -93.4% (inactive); in test [7], 1.73% (inactive); in test [8] it was 17.2% (inactive). The inhibition of aggregation in test [2] was 10.9% (inactive). The nuclei count in test [2] was 101%; in test [3], 119%. Also, the fluorescence slope in test [4] was -0.291 (inactive). For the same molecule, in test [5], the NADPH fluorescence slope is -1.5e-05 (inactive). In addition, the slope in test [6] is 0.00571 (inactive).

Regarding `Cc1c(NC(=O)c2noc3c2CCc2ccccc2-3)c(=O)n(-c2ccccc2)n1C`, in test [1], the cell count was 620. Moreover, the inhibition in test [1] was -3.4% (inactive); in test [3], -79.6% (inactive); in test [7] it was 2.37% (inactive); in test [8], -5.2% (inactive). Besides, the inhibition of aggregation in test [2] was -4.3% (inactive). In addition, the nuclei count was 110% in test [2] and 116% in test [3]. In test [4], the fluorescence slope was -0.474 (inactive). Further, the NADPH fluorescence slope in test [5] was 2.6e-05 (inactive). Besides, the slope in test [6] is 0.0062 (inactive).

Turning to `c1ccn2c(SCc3cn4ccsc4n3)nnc2c1`, in test [1], the cell count was found to be 586. In addition, the inhibition in test [1] is -7.3% (inactive); in test [3] it was -20.5% (inactive); in test [7], -1.63% (inactive); in test [8], -34.1% (inactive). Also, the inhibition of aggregation in test [2] was 19.5% (inactive). In addition, the nuclei count in test [2] was 90.6%; in test [3] it was 111%. For the same molecule, the fluorescence slope in test [4] is -0.544 (inactive). Further, the NADPH fluorescence slope in test [5] was 2.4e-05 (inactive). For the same molecule, the slope in test [6] is 0.00536 (inactive).

Consider `Cc1cc(Oc2ccccc2)nc(-c2ccccc2)n1`, for which, in test [1], the cell count was found to be 763. The inhibition in test [1] is 4.4% (inactive); in test [3], 62.8% (active); in test [7], -19.4% (inactive); in test [8], -47.5% (inactive). For the same molecule, the inhibition of aggregation in test [2] is -2.1% (inactive). The nuclei count in test [2] stood at 99.1%; in test [3], 70.6%. Also, in test [4], the fluorescence slope was -0.484 (inactive). Besides, the NADPH fluorescence slope in test [5] was -8.7e-05 (inactive). Also, in test [6], the slope is 0.00573 (inactive).

Take `COc1ccc2nc(N3CCC(C)CC3)c(C#N)cc2c1`: the cell count in test [1] is 380. Moreover, the inhibition in test [1] is 7.3% (inactive); in test [3] it was -59.3% (inactive); in test [7], -48.2% (inactive); in test [8] it was -170% (inactive). Moreover, the inhibition of aggregation in test [2] was -10.6% (inactive). Also, the nuclei count in test [2] was determined as 108%; in test [3] it was 66.6%. The fluorescence slope in test [4] was -0.587 (inactive). For the same molecule, the NADPH fluorescence slope in test [5] is -9e-06 (inactive). In addition, the slope in test [6] was 0.00372 (inactive).

As to `Cc1nc(N)[nH]c(=O)c1CCC(=O)OCC(C)C`, the cell count in test [1] is 587. The inhibition in test [1] is -22.7% (inactive); in test [3] it was -61.2% (inactive); in test [7], 6.72% (inactive); in test [8], 32.1% (inactive). In addition, in test [2], the inhibition of aggregation is 5.9% (inactive). Moreover, the nuclei count in test [2] was 80%; in test [3], 97%. Further, the fluorescence slope in test [4] was -0.507 (inactive). Further, the NADPH fluorescence slope in test [5] is -4.8e-06 (inactive). In addition, the slope in test [6] was 0.00627 (inactive).

With `CCOC(=O)c1nc2sc3c(c2c(=O)[nH]1)CCCC3`, in test [1], the cell count is 763. In addition, the inhibition in test [1] was -1.6% (inactive); in test [3], 2.7% (inactive); in test [7] it was 13.1% (inactive); in test [8] it was 11.2% (inactive). Besides, the inhibition of aggregation in test [2] is -9.6% (inactive). The nuclei count in test [2] was determined as 84.3%; in test [3] it was 102%. In test [4], the fluorescence slope was -0.0445 (active). The NADPH fluorescence slope in test [5] was -1.1e-05 (inactive). Besides, in test [6], the slope is 0.0045 (inactive).

Turning to `Cc1cc2nc(-c3ccco3)cc(C(F)(F)F)n2n1`, the cell count in test [1] worked out at 903. The inhibition in test [1] was 3.5% (inactive); in test [3] it was -56.6% (inactive); in test [7], 10.1% (inactive); in test [8] it was 18.3% (inactive). Also, the inhibition of aggregation in test [2] was -18.7% (inactive). Further, the nuclei count was determined as 104% in test [2] and 121% in test [3]. In addition, the fluorescence slope in test [4] is -0.578 (inactive). Also, in test [5], the NADPH fluorescence slope was -1.8e-05 (inactive). Moreover, the slope in test [6] was 0.00736 (inactive).

Turning to `Cc1nc2ccccc2c2oc(C(=O)NCC3COc4ccccc4O3)cc12` (centres undefined), the cell count in test [1] amounted to 532. In addition, the inhibition in test [1] is 7.6% (inactive); in test [3] it was 3.3% (inactive); in test [7] it was 9.7% (inactive); in test [8], -3.35% (inactive). Further, the inhibition of aggregation in test [2] was -11.9% (inactive). For the same molecule, the nuclei count in test [2] was 91.7%; in test [3], 99%. Further, the fluorescence slope in test [4] was -0.569 (inactive). Further, the NADPH fluorescence slope in test [5] is -1.4e-05 (inactive). Further, in test [6], the slope was 0.00744 (inactive).

`Cn1c(=O)c2c([nH]c(=O)n2C)n(C)c1=O`: the cell count in test [1] stood at 364. In addition, the inhibition in test [1] was 1.7% (inactive); in test [3] it was 16.9% (inactive); in test [7], 18% (inactive); in test [8], 20.1% (inactive). Further, the inhibition of aggregation in test [2] was 2.6% (inactive). Besides, the nuclei count in test [2] was determined as 104%; in test [3] it was 101%. For the same molecule, the fluorescence slope in test [4] is -0.435 (inactive). Further, the NADPH fluorescence slope in test [5] is -0.000114 (inactive). Further, in test [6], the slope is 0.00554 (inactive).

In the case of `CCSc1nnc(NC(=O)c2csc(C)c2)s1`, the cell count in test [1] was found to be 366. Moreover, the inhibition in test [1] was 4.2% (inactive); in test [3] it was -18.6% (inactive); in test [7] it was -36.6% (inactive); in test [8], -89.7% (inactive). In test [2], the inhibition of aggregation is 12.8% (inactive). Also, the nuclei count in test [2] came to 101%; in test [3], 104%. The fluorescence slope in test [4] is -0.592 (inactive). Also, the NADPH fluorescence slope in test [5] was -1.3e-05 (inactive). In test [6], the slope is 0.00352 (inactive).
